Measurements taken from PubChem BioAssay (Tox21).
Inconclusive results are not listed. Active and inactive are the calls of the source. Unless noted, the call rests on the fitted dose curve; in most records, active means well fitted curve in the direction sought with a large enough effect in the repeat runs; inconclusive means weak or mixed curves; inactive means no such curve, though single readings can be large; an effect the other way counts as inactive or inconclusive.

Legend:
[1] = qHTS assay to identify small molecule antagonists of the estrogen related receptor (ERR) signaling pathway from Tox21 library - cell viability counter screen (AID 1224834); further: nearly all actives have a fitted effect of over 30% in size
Summary of the method: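 In this quantitative HTS format, ERR cells receive compounds in DMSO and are incubated for 17.5 h at 37 C. Live-cell protease activity is then detected with CellTiter-Fluor.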

[2] = target: Luciferin 4-monooxygenase (Photinus pyralis) (UniProt P08659); assay: qHTS assay to identify small molecule inhibitors of firefly luciferase (AID 1224835); further: nearly all actives have a fitted effect of over 25% in size; further: potency means the concentration at half of the fitted maximal effect
Summary of the method: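 Inhibition of purified Photinus luciferase is measured by luminescence. Substrate levels (D-luciferin, ATP) sit at their KM values. Each compound is tested in a concentration series.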

[3] = qHTS assay to identify small molecule agonists of the constitutive androstane receptor (CAR) signaling pathway - cell viability counter screen (AID 1224836); further: nearly all actives have a fitted effect of over 45% in size
Summary of the method: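 Fluorescence from CellTiter-Fluor indicates live cells after 23 h exposure. The human hepatoma line expresses hCAR and a CYP2B6-2.2kb reporter. Incubation medium contains 0.75 uM PK11195 (final).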

[4] = qHTS assay to identify small molecule antagonists of the constitutive androstane receptor (CAR) signaling pathway - cell viability counter screen (AID 1224837); further: nearly all actives have a fitted effect of over 45% in size
Summary of the method: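 In quantitative HTS format, compounds at 15 concentrations were applied to HepG2 cells double-transfected with hCAR and CYP2B6-2.2kb under 50 nM CITCO stimulation; live-cell protease activity was read after 23 hr via CellTiter-Fluor.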

[5] = target: Nuclear receptor subfamily 1 group I member 3 (Homo sapiens) (UniProt Q14994); assay: qHTS assay to identify small molecule antagonists of the constitutive androstane receptor (CAR) signaling pathway (AID 1224838); further: nearly all actives have a fitted effect of over 40% in size
Summary of the method: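 CITCO-stimulated (50 nM final) HepG2 cells stably transfected with hCAR and CYP2B6-2.2kb luciferase were exposed to compounds at 15 concentrations for 24 h at 37 C/5% CO2. A luciferase reagent was added and luminescence recorded after 30 min.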

[6] = target: Nuclear receptor subfamily 1 group I member 3 (Homo sapiens) (UniProt Q14994); assay: qHTS assay to identify small molecule agonists of the constitutive androstane receptor (CAR) signaling pathway (AID 1224839);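 further: HepG2 cells stably carrying human CAR and a CYP2B6 luciferase reporter; nearly all actives have a fitted effect of over 15% in size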
Summary of the method: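 Stable hCAR/CYP2B6-2.2kb HepG2 line in DMEM with 10% FBS; compounds (15 concentrations) and 0.75 uM PK11195 final, 24 h at 37 C/5% CO2, then ONE-Glo luminescence after 30 min.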

[7] = qHTS assay to identify small molecule antagonists of the estrogen related receptor signaling pathway with the pleiotropic PPARgamma coactivator (PGC) from Tox21 10K library - cell viability counter screen (AID 1224840; active means well fitted cell-killing curve with a large enough effect in the repeat runs, not every such curve was filed as active; further: nearly all actives have a fitted effect of over 40% in size)
Summary of the method: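 Viability counter screen, PGC/ERR cells: 17.5 h compound exposure at 37 C, CellTiter-Fluor fluorescence endpoint.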

[8] = qHTS assay to identify small molecule antagonists of the estrogen related receptor signaling pathway with the pleiotropic PPARgamma coactivator (PGC) from Tox21 10K library (AID 1224841; call rule not given here; further: actives are mostly falling curves and most rising ones were filed inactive; nearly all actives have a fitted effect of over 50% in size)
Summary of the method: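 In the PGC/ERR line, DMSO solutions of test chemicals are pin-delivered to 2,000 cells/well six hours after dispensing. Following eighteen hours' incubation, One-Glo reagent is added and luminescence recorded.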

[9] = qHTS assay to identify small molecule agonists of the estrogen related receptor signaling pathway with the pleiotropic PPARgamma coactivator (PGC) from Tox21 10K library (AID 1224842); further: nearly all actives have a fitted effect of over 15% in size
Summary of the method: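 Luminescence from One-Glo (30 min, room temperature) measured after PGC/ERR cells had 18 h at 37 C with pinned compound (23 nL in DMSO). Cells had been seeded at 2,000 per well and pre-incubated 6 h.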

[10] = target: Thyrotropin receptor (Homo sapiens) (UniProt P16473); assay: qHTS assay to identify small molecule agonists of the thyroid stimulating hormone receptor (TSHR) signaling pathway (AID 1224843; calls by dose curve; further: nearly all actives have a fitted effect of over 45% in size)
Summary of the method: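 A cell-based cAMP HTRF format was run in TSHR-transfected HEK293 cells, 800 per well. Treatment: 30 min, room temperature. Detection: 1 h with labelled cAMP and anti-cAMP cryptate. Concentration-response over 15 points, three replicates.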

[11] = qHTS assay to identify small molecule agonists of the hypoxia (HIF-1) signaling pathway - cell viability counter screen (AID 1224844; calls by dose curve; further: nearly all actives have a fitted effect of over 50% in size)
Summary of the method: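 Same wells as the HIF-1 reporter screen; ME-180 cells carrying HRE-bla, 17 hr treatment at 37C; CellTiter-Glo luminescence read after 30 min at room temperature.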

[12] = qHTS assay to identify small molecule agonists of H2AX (AID 1224845; active means well fitted activation curve with a large enough effect in the signal ratio in the repeat runs, not every such curve was filed as active; the % refers to the signal ratio)
Summary of the method: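 Phospho-H2AX Ser139 measured by HTRF (ex 320 nm; em 665 and 620 nm) after 24 hr antibody incubation. Compounds, 15 concentrations, 0.76% DMSO, were applied to CHO-K1 cells for 3hr at 37C before lysis.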

[13] = qHTS assay to identify small molecule agonists of the hypoxia (HIF-1) signaling pathway (AID 1224846; active means well fitted activation curve with a large enough effect in the signal ratio in the repeat runs, not every such curve was filed as active; the % refers to the signal ratio)
Summary of the method: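 In ME-180 cells bearing an HRE-bla construct, 17 h treatment with DMSO-dissolved compounds at 37C was followed by CCF4-AM loading to quantify reporter induction.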

[14] = qHTS assay to identify small molecule agonists of H2AX - cell viability counter screen (AID 1224847; calls by dose curve; further: top concentration of the series differs between compounds; nearly all actives have a fitted effect of over 30% in size)
Summary of the method: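 Viability of CHO-K1 (wild type) cells after 3 hr compound exposure was measured by CellTiter-Glo luminescence.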

[15] = qHTS assay to identify small molecule antagonists of the estrogen related receptor (ERR) signaling pathway from Tox21 library (AID 1224848); further: nearly all actives have a fitted effect of over 50% in size
Summary of the method: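 ERR cell line, 2,000 cells/well. 6 h settle, then compound (DMSO) added; 18 h at 37 C; ONE-Glo luminescence after 30 min RT.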

[16] = qHTS assay to identify small molecule agonists of the estrogen related receptor (ERR) signaling pathway from Tox21 library (AID 1224849; calls by dose curve; further: nearly all actives have a fitted effect of over 15% in size); settings: ERR reporter cell line, ONE-Glo luciferase, 18 h; at 92.4 µM (top of the series) unless noted
Summary of the method: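 Reporter cells (ERR, NTP source) treated with Tox21 10K compounds 18 h, 37 C. Readout: ONE-Glo luminescence, 30 min RT.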

[17] = qHTS RealTime-Glo MT Cell Viability Assay in HEK293 cells - 32 hour (AID 1224868); further: top concentration of the series differs between compounds; nearly all actives have a fitted effect of over 50% in size
Summary of the method: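 Homogeneous bioluminescent viability format in HEK293 cells (600 cells/well). Following 5 h at 37 C/5% CO2, 23 nL compound was pintooled; the signal was measured repeatedly during 40 h incubation.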

[18] = A CellTox Green Cytotoxicity Assay to monitor cytotoxicity in HEK293 cells - 0 hour (AID 1224869); further: nearly all actives have a fitted effect of over 50% in size
Summary of the method: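 Homogeneous no-lysis format: HEK293 cell suspension mixed with CellTox Green reagent, seeded, incubated 5 h at 37 C/5% CO2, then dosed by pintool with compound in DMSO.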

[19] = qHTS RealTime-Glo MT Cell Viability Assay in HepG2 cells - 24 hour (AID 1224867); further: nearly all actives have a fitted effect of over 50% in size
Summary of the method: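 Cell number in HepG2 cultures estimated from NanoLuc luminescence generated by metabolic reduction of a prosubstrate by living cells. The homogeneous, nonlytic format allowed repeated reads at 0, 8, 16, 24, 32 and 40 h of compound exposure.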

[20] = qHTS RealTime-Glo MT Cell Viability Assay in HepG2 cells - 40 hour (AID 1224870); further: nearly all actives have a fitted effect of over 50% in size
Summary of the method: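 Real-time viability: cells seeded at 600 per well together with NanoLuc and cell-permeant prosubstrate, compounds added after 5 h incubation. Luminescence tracked at 0, 8, 16, 24, 32 and 40 h of exposure.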
On the % scale 0 is the no-effect control and ±100 the full control effect.

Luciferin 4-monooxygenase (Photinus pyralis), sequence (P08659 whole entry, looked up): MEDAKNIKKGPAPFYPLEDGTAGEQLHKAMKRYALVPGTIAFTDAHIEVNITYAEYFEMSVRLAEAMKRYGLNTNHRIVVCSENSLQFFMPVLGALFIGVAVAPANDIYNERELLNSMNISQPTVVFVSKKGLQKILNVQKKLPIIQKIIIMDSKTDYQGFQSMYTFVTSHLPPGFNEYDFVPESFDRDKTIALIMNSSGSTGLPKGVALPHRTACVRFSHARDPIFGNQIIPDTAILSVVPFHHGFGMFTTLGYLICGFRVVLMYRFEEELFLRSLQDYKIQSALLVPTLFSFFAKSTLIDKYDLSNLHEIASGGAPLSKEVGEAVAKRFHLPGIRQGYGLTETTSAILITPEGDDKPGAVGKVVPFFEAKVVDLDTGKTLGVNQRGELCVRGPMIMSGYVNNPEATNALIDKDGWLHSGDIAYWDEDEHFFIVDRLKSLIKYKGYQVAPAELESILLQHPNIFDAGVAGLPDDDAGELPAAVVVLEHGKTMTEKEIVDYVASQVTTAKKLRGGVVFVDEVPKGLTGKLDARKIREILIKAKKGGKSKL
Nuclear receptor subfamily 1 group I member 3 (Homo sapiens), sequence (Q14994 whole entry, looked up): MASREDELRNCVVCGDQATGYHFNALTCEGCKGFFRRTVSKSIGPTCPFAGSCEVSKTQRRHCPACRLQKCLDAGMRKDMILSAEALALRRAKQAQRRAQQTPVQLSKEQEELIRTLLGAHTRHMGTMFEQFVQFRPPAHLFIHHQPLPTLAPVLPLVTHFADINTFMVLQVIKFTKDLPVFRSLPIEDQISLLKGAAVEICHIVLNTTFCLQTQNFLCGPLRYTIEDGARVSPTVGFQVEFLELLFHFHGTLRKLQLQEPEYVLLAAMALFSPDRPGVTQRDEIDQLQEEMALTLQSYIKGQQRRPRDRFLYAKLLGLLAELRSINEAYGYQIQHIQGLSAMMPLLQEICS
Thyrotropin receptor (Homo sapiens), sequence (P16473 whole entry, looked up): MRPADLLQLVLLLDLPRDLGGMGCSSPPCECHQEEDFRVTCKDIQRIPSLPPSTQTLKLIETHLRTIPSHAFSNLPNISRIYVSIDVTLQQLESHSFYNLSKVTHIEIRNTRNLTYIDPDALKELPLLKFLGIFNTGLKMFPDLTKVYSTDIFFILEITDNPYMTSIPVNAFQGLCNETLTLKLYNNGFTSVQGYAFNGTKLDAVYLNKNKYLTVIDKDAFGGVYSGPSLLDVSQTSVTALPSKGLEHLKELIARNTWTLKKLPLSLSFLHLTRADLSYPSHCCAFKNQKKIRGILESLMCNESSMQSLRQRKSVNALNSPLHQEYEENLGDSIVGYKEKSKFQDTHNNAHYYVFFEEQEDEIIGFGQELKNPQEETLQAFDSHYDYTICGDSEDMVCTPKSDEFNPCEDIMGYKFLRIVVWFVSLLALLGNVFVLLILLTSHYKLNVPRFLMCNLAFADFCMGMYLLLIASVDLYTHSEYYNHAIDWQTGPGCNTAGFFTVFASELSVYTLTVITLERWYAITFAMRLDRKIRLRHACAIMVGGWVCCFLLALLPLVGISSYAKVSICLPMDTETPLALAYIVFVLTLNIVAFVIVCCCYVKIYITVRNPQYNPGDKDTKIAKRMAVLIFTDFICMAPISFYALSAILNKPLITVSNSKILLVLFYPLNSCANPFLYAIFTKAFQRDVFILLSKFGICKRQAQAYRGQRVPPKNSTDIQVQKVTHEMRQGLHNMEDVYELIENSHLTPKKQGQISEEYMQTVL

CCO[Si](C)(OCC)OCC
inactive: Potency [1] | Potency [2] | outcome [3] | outcome [4] | Potency [5] | Potency [6] | outcome [7] | Potency [8] | Potency [9] | outcome [10] | Potency [11] | outcome [12] | outcome [13] | Potency [14] | Potency [15] | activity change, positive = activation [16] 4.4% | Potency [17] | Potency [18]

CCCCCCOC(=O)c1ccccc1O
inactive: Potency [1] | outcome [3] | outcome [4] | Potency [5] | Potency [6] | outcome [7] | Potency [8] | Potency [9] | Potency [11] | outcome [12] | outcome [13] | Potency [15] | activity change, positive = activation [16] 8.56% | outcome [19] | Potency [17] | Potency [18] | Potency [20]
active: Potency [2] 17.8 µM

CC(C)(C)OC(=O)N1C[C@@H](F)C[C@H]1C(=O)O
inactive: Potency [1] | Potency [2] | outcome [3] | outcome [4] | Potency [5] | Potency [6] | outcome [7] | outcome [10] | Potency [11] | outcome [13] | Potency [14] | Potency [17] | Potency [18] | Potency [20]

COCCOC(=O)CC#N
inactive: Potency [1] | Potency [2] | outcome [3] | outcome [4] | Potency [5] | Potency [6] | outcome [7] | outcome [10] | Potency [11] | outcome [12] | outcome [13] | Potency [14] | outcome [19] | Potency [17] | Potency [18] | Potency [20]

O=[N+]([O-])c1ccc(Oc2ccc([N+](=O)[O-])cc2)cc1
inactive: Potency [1] | Potency [2] | outcome [3] | outcome [4] | Potency [5] | Potency [6] | outcome [7] | Potency [8] | Potency [9] | Potency [11] | outcome [13] | Potency [14] | Potency [15] | activity change, positive = activation [16] -4.74% | outcome [19] | Potency [18] | Potency [20]

CCC(=O)Nc1cccc(N)c1
inactive: Potency [1] | Potency [2] | outcome [3] | outcome [4] | Potency [5] | Potency [6] | outcome [7] | Potency [8] | Potency [9] | outcome [10] | Potency [11] | outcome [12] | outcome [13] | Potency [14] | Potency [15] | activity change, positive = activation [16] -10.7% | outcome [19] | Potency [17] | Potency [18]

CC(C)COC(=O)c1ccccc1O
inactive: Potency [1] | Potency [2] | outcome [3] | outcome [4] | Potency [5] | Potency [6] | outcome [10] | Potency [11] | Potency [14] | outcome [19] | Potency [17] | Potency [18] | Potency [20]

C#CC(O)C(CC)CCCC (stereo unspecified)
inactive: Potency [1] | Potency [2] | outcome [3] | outcome [4] | Potency [5] | Potency [6] | outcome [10] | Potency [11] | outcome [12] | outcome [13] | Potency [14] | Potency [17] | Potency [18] | Potency [20]

CC(O)CN(CCCN(C)C)CCCN(C)C (stereo unspecified)
inactive: Potency [1] | Potency [2] | outcome [3] | outcome [4] | Potency [5] | Potency [6] | outcome [7] | Potency [11] | outcome [12] | outcome [13] | Potency [14] | outcome [19] | Potency [17] | Potency [18] | Potency [20]

CC(C)CCCCCCN
inactive: Potency [1] | Potency [2] | outcome [3] | outcome [4] | Potency [5] | Potency [6] | outcome [10] | Potency [11] | outcome [12] | outcome [13] | outcome [19] | Potency [17] | Potency [18]

CCCCOCC(C)OCC(C)O (stereo unspecified)
inactive: Potency [1] | Potency [2] | outcome [3] | outcome [4] | Potency [5] | Potency [6] | outcome [7] | outcome [12] | outcome [13] | outcome [19] | Potency [17] | Potency [18] | Potency [20]

NC(=O)Nc1nc2ccccc2[nH]1
inactive: Potency [1] | Potency [2] | outcome [3] | outcome [4] | Potency [5] | Potency [6] | Potency [11] | outcome [12] | outcome [13] | outcome [19] | Potency [17] | Potency [18] | Potency [20]

C=C(C)[C@H]1CC=C(C)CC1
inactive: Potency [1] | Potency [2] | outcome [3] | outcome [4] | Potency [5] | Potency [6] | outcome [7] | outcome [19] | Potency [17] | Potency [18] | Potency [20]

C=C(C)C(=O)NCCC[N+](C)(C)C
inactive: Potency [1] | Potency [2] | outcome [3] | outcome [4] | Potency [5] | Potency [6] | outcome [10] | outcome [12] | outcome [13] | Potency [14] | outcome [19] | Potency [17] | Potency [18] | Potency [20]

CC(=O)c1ccc(C)cc1
inactive: Potency [1] | Potency [2] | outcome [3] | outcome [4] | Potency [5] | Potency [6] | outcome [10] | Potency [11] | outcome [12] | outcome [13] | Potency [14] | outcome [19] | Potency [17] | Potency [18] | Potency [20]

CCN1CCN(c2cc3c(cc2F)c(=O)c(C(=O)O)cn3C2CC2)CC1
inactive: Potency [1] | Potency [2] | outcome [3] | outcome [4] | Potency [5] | Potency [6] | outcome [7] | outcome [10] | outcome [12] | outcome [19] | Potency [17] | Potency [18] | Potency [20]

CCCCCCCCCCCCCCCCCCOCC(O)CO (stereo unspecified)
inactive: Potency [1] | Potency [2] | outcome [3] | outcome [4] | Potency [5] | Potency [6] | outcome [7] | outcome [10] | outcome [12] | outcome [13] | Potency [14] | outcome [19] | Potency [17] | Potency [18] | Potency [20]
